In PubChem BioAssay:
Active and inactive are the calls of the source.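 How the source made its calls, unless noted: active means compound raises GLP1 secretion from the human gut endocrine cells, with no numeric limit stated; inactive means the rest.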

What was measured:
[1] = stimulators of nuclear beta-catenin in C2C12, primary screen, imaging, WNT3A-conditioned medium, mouse C2C12, NPC library (AID 1117326; in the data active means nuclear beta-catenin stimulation mostly above about 4.2%, no sharp cut-off; inactive means mostly below about 10%; further: reference of the scale not given here); conditions: stronger effect = higher value
[2] = stimulators of insulin release from INS-1E, primary screen, cell-based, 5 mM glucose, NPC library (AID 1117329;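 active means compound raises insulin release from rat beta cells at 5 mM glucose, no numeric limit stated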; further: reference of the scale not given here); conditions: rat INS-1E insulin secretion, at 10 µM, stronger effect = higher value
[3] = growth inhibition of GSK3B-pretreated HCT116 cells – cell-based, CellTiter-Glo, 0.2 to 20 µM (AID 1117336;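 active means compounds lowering colon cancer cell viability after pretreatment blocking the GSK3B kinase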); conditions: HCT116 viability after GSK3B inhibitor, at 20 µM, stronger effect = higher value
[4] = inhibition of endothelial tube formation, primary screen, imaging, VEGF stimulated, CD31 staining, tube area, NPC library (AID 1117340;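 active means compound that reduces growth-factor-driven endothelial tube area in a mixed cell culture, no cutoff stated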); conditions: VEGF-stimulated ADSC/ECFC co-culture, at 10 µM, stronger effect = higher value
[5] = glucagon-like peptide 1 release enhancers, primary assay, NCI-H716 cell line, NPC library (AID 1117341); conditions: NCI-H716 cells, at 10 µM, stronger effect = higher value; further: reference of the scale not given here
[6] = HCT116 colon cancer cell growth inhibition, primary screen, CellTiter-Glo luminescence, NPC library (AID 1117342;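 active means compounds that lower survival of HCT116 colon cancer cells in the luminescence readout, no numeric limit stated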); conditions: at 20 µM (top of the series)
[7] = CellTiter-Glo luminescent readout of SW480 viability loss, NPC library primary (AID 1117343;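 active means compounds that lower viability of the colon cancer cells in the luminescence readout, with no numeric limit stated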); conditions: CellTiter-Glo luminescence; at 20 µM (top of the series)
[8] = decreased DLD-1 cellular survival, CellTiter-Glo luminescent readout, NPC compound collection, primary HTS (AID 1117346;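 active means compounds that lower survival of DLD-1 colon cancer cells in the luminescence readout, no cutoff given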); conditions: DLD-1 viability, CellTiter-Glo luminescence; at 20 µM (top of the series)
[9] = biological target: 6-phosphogluconate dehydrogenase, decarboxylating (Homo sapiens) (UniProt P52209); experiment: 6PGD enzyme inhibitors, primary screen, biochemical, human, recombinant enzyme, NADPH absorbance (AID 1159550;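 active means at least 20% inhibition of 6-phosphogluconate dehydrogenase activity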); conditions: recombinant 6PGD, NADPH absorbance 341 nm; at 10 µM; stronger effect = higher value
6-phosphogluconate dehydrogenase, decarboxylating (Homo sapiens), sequence (P52209 whole entry, looked up): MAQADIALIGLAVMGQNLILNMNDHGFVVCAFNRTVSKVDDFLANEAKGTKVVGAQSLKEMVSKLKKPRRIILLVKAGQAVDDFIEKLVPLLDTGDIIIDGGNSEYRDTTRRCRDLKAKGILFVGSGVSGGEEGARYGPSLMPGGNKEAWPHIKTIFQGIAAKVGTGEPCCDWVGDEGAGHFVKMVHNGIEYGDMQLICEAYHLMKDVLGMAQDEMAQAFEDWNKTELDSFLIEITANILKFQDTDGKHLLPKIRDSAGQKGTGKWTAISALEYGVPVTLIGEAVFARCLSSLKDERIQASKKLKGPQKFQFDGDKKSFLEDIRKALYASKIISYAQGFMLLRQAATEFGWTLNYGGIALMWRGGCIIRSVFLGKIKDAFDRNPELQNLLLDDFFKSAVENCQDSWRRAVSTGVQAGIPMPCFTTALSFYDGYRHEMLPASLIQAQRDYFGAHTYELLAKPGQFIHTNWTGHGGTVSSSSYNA

Structure (SMILES) | nuclear beta-catenin stimulation ([1]; at 10 µM) | nuclear beta-catenin stimulation ([1]; stimulation, at 2 µM) [%] | insulin secretion stimulation [2] | viability decrease [3] | tube area decrease [4] | GLP1 secretion stimulation [5] | inhibition of viability [6] | viability decrease (inhibition) [7] | viability decrease (inhibition) [8] | inhibition [9]
Cc1cccc(C(=O)O)c1O | 0% (inactive) | 0.4 | -1.9% (inactive) | -9.8% (inactive) | 2.1% (inactive) | 1.9% (inactive) | -0.1% (inactive) | 22.1% (inactive) | -4.5% (inactive) | 9.08% (inactive)
NC(CS)C(=O)O (stereo unspecified) | -0.1% (inactive) | 0.4 | -0.5% (inactive) | -0.35% (inactive) | 3.4% (inactive) | -1.7% (inactive) | 16.7% (inactive) | 34.5% (inactive) | 32.7% (inactive) | 
O=C(O)CSCC(=O)NC1CCSC1=O (stereo unspecified) | -0.4% (inactive) | 1.1 | -1.9% (inactive) | -4% (inactive) | -2.7% (inactive) | -0.3% (inactive) | 9% (inactive) | 15.2% (inactive) | -4.25% (inactive) | 
CN1CCN(C(c2ccccc2)c2ccccc2)CC1 | -2.3% (inactive) | -0.3 | 5.5% (inactive) | -48% (inactive) | 22.5% (inactive) | 2.2% (inactive) | 7.1% (inactive) | 4.5% (inactive) | -11.9% (inactive) | -2.54% (inactive)
O=C(O)CCC(=O)c1ccc(-c2ccccc2)cc1 | 4.2% (inactive) | 0.6 | 1.1% (inactive) | -13% (inactive) | 14.5% (inactive) | 0.1% (inactive) | 12.7% (inactive) | 13.6% (inactive) | 0.4% (inactive) | 8.67% (inactive)
CN1CCN(c2cc3c(cc2F)c(=O)c(C(=O)O)cn3-c2ccc(F)cc2)CC1 | 0.8% (inactive) | 0.3 | -1.1% (inactive) | 9.9% (inactive) | -7.2% (inactive) | 0.1% (inactive) | 17.4% (inactive) | -0.8% (inactive) | 2.2% (inactive) | 
Cc1cc(=O)n(-c2ccccc2)n1C | 1.1% (inactive) | 0.3 | -0.2% (inactive) | -26.3% (inactive) | -3.4% (inactive) | 0.4% (inactive) | 1.15% (inactive) | 4% (inactive) | -8.2% (inactive) | 6.71% (inactive)
CN(C)C(=O)Nc1ccc(Cl)c(Cl)c1 | 3.6% (inactive) | 0.5 | -2.3% (inactive) | -3.75% (inactive) | -17.1% (inactive) | -0.7% (inactive) | -2.8% (inactive) | 11.2% (inactive) | 13.6% (inactive) | -8.44% (inactive)
Cc1nc2n(c(=O)c1CCN1CCC(c3noc4cc(F)ccc34)CC1)CCC[C@H]2O | 0% (inactive) | -0.1 | 1.1% (inactive) | -7.1% (inactive) | 8.8% (inactive) | -0.7% (inactive) | 20.5% (inactive) | -9.1% (inactive) | -6.6% (inactive) | 
CC1(C)O[C@H]2CC(=O)OC[C@]23[C@H]2CC[C@@]4(C)[C@H](c5ccoc5)OC(=O)[C@H]5O[C@]54[C@]2(C)C(=O)C[C@@H]13 | -0.3% (inactive) | 0.6 | 0.05% (inactive) | 2.7% (inactive) | 16.3% (inactive) | 2% (inactive) | -6.9% (inactive) | -12.1% (inactive) | -9.6% (inactive) | 5.47% (inactive)
C[n+]1c2cc(N)ccc2cc2ccc(N)cc21 (tested in a mixture with another compound) | 123% (active) | 8 | 0.4% (inactive) | 70.5% (active) | -105% (inactive) | 5.7% (inactive) | 83.8% (active) | 68.8% (active) | 95.2% (active) | 
C/C=C1\[C@H]2C=C(C)C[C@]1(N)c1ccc(=O)[nH]c1C2 | -0.8% (inactive) | -0.8 | 1.5% (inactive) | 10.5% (inactive) | 0.1% (inactive) | 3.9% (inactive) | 3.1% (inactive) | -14.7% (inactive) | 0.1% (inactive) | 
N=C(N)N | -1.9% (inactive) | 0.6 | 1.1% (inactive) | -1.8% (inactive) | 12.8% (inactive) | -1.2% (inactive) | 1.3% (inactive) | 1% (active) | -1.3% (inactive) | 0.391% (inactive)
COc1cc(NS(=O)(=O)c2ccc(N)cc2)nc(OC)n1 | 0.5% (inactive) | 0.4 | 1.8% (inactive) | -7.9% (inactive) | 0.8% (inactive) | 1.9% (inactive) | -0.4% (inactive) | 8.4% (inactive) | 0.7% (inactive) | -12.2% (inactive)
COc1cc(/C=C/C(=O)CC(=O)/C=C/c2ccc(O)c(OC)c2)ccc1O | 1.5% (inactive) | -2.5 | 1.35% (inactive) | 26.1% (inactive) | -1.2% (inactive) | -0.1% (inactive) | 11.9% (inactive) | -4.1% (inactive) | -7.3% (inactive) | 8.75% (inactive)
CC1=C(C)C(=O)C(C(CCCCCC(=O)O)c2ccccc2)=C(C)C1=O (stereo unspecified) | 0% (inactive) | -1 | -0.1% (inactive) | 20.4% (inactive) | -6.8% (inactive) | 4% (inactive) | -4.2% (inactive) | -12.9% (inactive) | -13.3% (inactive) | 
CCC(C)n1ncn(-c2ccc(N3CCN(c4ccc(OC[C@H]5CO[C@](Cn6cncn6)(c6ccc(Cl)cc6Cl)O5)cc4)CC3)cc2)c1=O (stereo partly specified) | 36.2% (inactive) | 34.3 | 0.4% (inactive) | 68.8% (active) | 96.5% (active) | 2.2% (inactive) | 75.3% (active) | 112% (active) | 40.6% (inactive) | 
Oc1cccc2[nH]ccc12 | 1.5% (inactive) | -1.2 | 4.05% (inactive) | 41.8% (inactive) | -3.7% (inactive) | -2.4% (inactive) | 9.6% (inactive) | 0.4% (inactive) | -8.1% (inactive) | 
O=C(O)/C=C(\CC(=O)O)C(=O)O | -0.9% (inactive) | -0.6 | -2.3% (inactive) | 0.55% (inactive) | 5.8% (inactive) | 3.5% (inactive) | 7.4% (inactive) | 39.3% (inactive) | 11.3% (inactive) | 
COCCCOc1cc(C[C@@H](C[C@H](N)[C@@H](O)C[C@H](C(=O)NCC(C)(C)C(N)=O)C(C)C)C(C)C)ccc1OC | -0.6% (inactive) | 2.2 | 0.9% (inactive) | -5.3% (inactive) | 19.9% (inactive) | -4.7% (inactive) | 19.7% (inactive) | 4.7% (inactive) | 12.1% (inactive) | 
Cc1ccc2c(Cl)cc(Cl)c(O)c2n1 | 0.6% (inactive) | -1 | -0.8% (inactive) | -3.9% (inactive) | 9.4% (inactive) | 2% (inactive) | 2.45% (inactive) | 14.8% (inactive) | 3.5% (inactive) | 6.51% (inactive)
C#CCN[C@@H]1CCc2ccccc21 | 0.9% (inactive) | 1.4 | 2.6% (inactive) | -29.8% (inactive) | 3.2% (inactive) | 0% (inactive) | -2% (inactive) | -41% (inactive) | -21.6% (inactive) | 
C[C@@H]1CN(c2c(F)c(F)c3c(=O)c(C(=O)O)cn(C4CC4)c3c2F)C[C@H](C)N1 | -0.9% (inactive) | 1.1 | -0.9% (inactive) | -4.4% (inactive) | -17.5% (inactive) | -0.3% (inactive) | 4.9% (inactive) | 24.4% (inactive) | -6.7% (inactive) | 
COc1cc(C(=O)NCc2ccc(OCCN(C)C)cc2)cc(OC)c1OC | 9.2% (inactive) | 5.8 | 2.5% (inactive) | 19.5% (inactive) | 16.6% (inactive) | -2.4% (inactive) | -8.75% (inactive) | -11.4% (inactive) | -8.9% (inactive) | 10.5% (inactive)
Cc1c[nH]c2ccccc12 | 2% (inactive) | 0.3 | -2.3% (inactive) | 3.8% (inactive) | 5.5% (inactive) | -1.7% (inactive) | 10.3% (inactive) | 15% (inactive) | 10% (inactive) | 
O=c1[nH]cnc2c1ncn2[C@@H]1O[C@H](CO)[C@@H](O)[C@H]1O | -1% (inactive) | 3.1 | -0.1% (inactive) | -12.4% (inactive) | 2.1% (inactive) | 0.9% (inactive) | -0.1% (inactive) | -39.7% (inactive) | -12.5% (inactive) | -10.6% (inactive)
Cc1onc(-c2ccccc2Cl)c1C(=O)N[C@@H]1C(=O)N2[C@@H]1SC(C)(C)[C@@H]2C(=O)O | 0.5% (inactive) | 0.3 | -0.3% (inactive) | -27.7% (inactive) | 12.2% (inactive) | -1% (inactive) | 19.2% (inactive) | -3.3% (inactive) | -0.7% (inactive) | -7.26% (inactive)
C[C@@H]1CC[C@@]2(OC1)O[C@H]1C[C@H]3[C@@H]4CC[C@H]5C[C@@H](O)CC[C@]5(C)[C@H]4CC(=O)[C@]3(C)[C@H]1[C@@H]2C | 6.5% (inactive) | 4.8 | 3.2% (inactive) | 13.4% (inactive) | -13.1% (inactive) | -3.1% (inactive) | 4.27% (inactive) | 7.5% (inactive) | 3.7% (inactive) | 14.9% (inactive)
Cc1ccc(C(C)C)cc2c(C)ccc1-2 | -1.2% (inactive) | 0.2 | -0.7% (inactive) | -28.6% (inactive) | 15.5% (inactive) | -6.3% (inactive) | 5.77% (inactive) | -9.4% (inactive) | -6.8% (inactive) | -19.1% (inactive)
Cc1cc(C2CCCCC2)n(O)c(=O)c1 | 64.4% (active) | 14.3 | 0.4% (inactive) | 49.9% (active) | 109% (active) | -3.2% (inactive) | 75.1% (active) | 108% (active) | 90.8% (active) | 1.68% (inactive)
